Measured values reported in PubChem BioAssay.
Inconclusive results are not listed. Calls of active or inactive are those of the source. Unless noted, the limit is not given here; nearly all actives have AC50 up to about 26 µM.

Key:
[1] = test system: Hepatitis C virus NS3 helicase; test: blockers of NS3h binding to ssDNA – biochemical, fluorescence polarization, LOPAC1280 library, primary screen (AID 687035; in the data active = inhibition above about 37%); conditions: Purified HCV NS3 helicase, Cy5-dT15 ssDNA binding fluorescence polarization; stronger effect = higher value; concentration not given here
[2] = compounds altering Cy5-DNA-NS3h complex signal – biochemical, LOPAC1280, artefact control for HCV NS3 helicase inhibitor project (AID 687037; call rule not given here); conditions: Cy5-DNA-NS3h complex fluorescence interference counterscreen
[3] = viability loss in pontine glioma line – cell-based, SU-DIPG-XVII, MIPE5.0, CellTiter-Glo, qHTS, dose response (AID 1347060); conditions: CellTiter-Glo ATP luminescence;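 as to AC50: cells exposed to compound for 48 hours before viability readout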
[4] = viability loss in pontine glioma line – cell-based, SU-DIPG-XIII, MIPE5.0, CellTiter-Glo, qHTS, dose response (AID 1347064; cut-off not given, nearly all actives have AC50 up to about 23 µM;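 as to AC50: cells exposed to compound for 48 hours before the viability read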); conditions: CellTiter-Glo ATP luminescence
[5] = viability loss in pontine glioma line – cell-based, SU-DIPG-XXV, MIPE5.0, CellTiter-Glo, qHTS, dose response (AID 1347065); conditions: CellTiter-Glo ATP luminescence;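 also: cells exposed to compound for 48 hours before ATP readout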
[6] = JHH-DIPG-1 glioma cell viability, MIPE5.0 library, CellTiter-Glo luminescence, qHTS (AID 1347067); conditions: JHH-DIPG-1 glioma viability, CellTiter-Glo ATP luminescence;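 also: cells exposed to compound for 48 hours before readout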
[7] = viability loss with induced miR-34 in A549 – imaging, A549 dox-inducible miR-34, nuclei and caspase counts, primary screen (AID 1347080;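 active = compounds whose cell count with miR-34 switched on is under 0.7 times the count with it off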); conditions: A549 miR-34 inducible, Hoechst nuclei count, 48 h
[8] = blockers of cellular phospholipid synthesis – cell-based, LOPAC library, screen 4, primary screen (AID 1347384; call rule not given here); conditions: animal cells, phospholipid biosynthesis inhibition screen; at 10 µM
[9] = galactose survival enhancers in mitochondrial complex I cybrids – cell-based, galactose medium, ATP luminescence, primary screen (AID 1645843;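 active = z-score of at least 1.8 in each of two replicates, scored against plate mean and spread of sample wells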;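 also: positive z means more ATP and so rescue of galactose-driven cybrid death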); conditions: complex I mutant cybrid cells, 72 h, stronger effect = higher value
[10] = growth inhibition of DIPG cells – cell-based, MIPE5.0 library, qHTS (AID 1347068; cut-off not given, nearly all actives have IC50 up to about 30 µM;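 as to IC50: cells exposed to compound for 48 hours before viability readout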); conditions: SU-DIPG-XXV viability
[11] = growth inhibition of DIPG cells – cell-based, MIPE4.0 library, CellTiter-Glo luminescence, qHTS (AID 1347066; cut-off not given, nearly all actives have AC50 up to about 30 µM;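 also: cells exposed to compound for 48 hours before readout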); conditions: SU-DIPG-VI viability, CellTiter-Glo ATP luminescence
[12] = compounds altering HSF1 focus formation in cells – imaging, Selleck Cancer Library (AID 1347162; in the data active = plate-normalised HSF1 focus index below about 0.46); conditions: human cells, HSF1 nuclear foci imaging, at 10 µM; SSMD: measured here: HSF1 foci SSMD mean; cell count: measured here: cell number; plate-normalised HSF1 focus index: stronger effect = lower value

## COc1cc(/C=C(\C#N)C(=O)Nc2nnc(C(F)(F)F)s2)ccc1OCc1ccc(C(F)(F)F)cc1C(F)(F)F
[1]
  inhibition: -5% (inactive)
[2]
  fluorescence ratio (interference): 1 (inactive)
[3]
  AC50: 5.25 µM (active)
[4]
  AC50: 4.17 µM (active)
[5]
  AC50: 3.72 µM (active)
[6]
  AC50: 14.8 µM (active)
[7]; stronger effect = lower value, cell number ratio, induced over uninduced
  fold change: 0.986 (inactive)
[7]; measured here: relative caspase fold change +Dox/-Dox
  fold change: 0.417
[7]; measured here: total cells with miR-34 induction, stronger effect = lower value
  cell count: 1620
[7]; measured here: total cells without miR-34 induction
  cell count: 1640
[8]
  outcome: inactive
[9]
  z-score: 0.35 (inactive)

## O=C(CCl)Nc1cccc(NC2=NS(=O)(=O)c3ccccc32)c1
[3]
  AC50: 11.8 µM (active)
[4]
  AC50: 9.34 µM (active)
[6]
  AC50: 5.25 µM (active)

## CC(C)=CCC[C@](C)(O[C@@H]1O[C@H](CO[C@@H]2O[C@H](CO)[C@@H](O)[C@H](O)[C@H]2O)[C@@H](O)[C@H](O)[C@H]1O)[C@H]1CC[C@]2(C)[C@@H]1[C@H](O)C[C@@H]1[C@@]3(C)CC[C@H](O[C@@H]4O[C@H](CO)[C@@H](O)[C@H](O)[C@H]4O[C@@H]4O[C@H](CO)[C@@H](O)[C@H](O)[C@H]4O)C(C)(C)[C@@H]3CC[C@]12C
[3]
  outcome: inactive
[4]
  outcome: inactive
[6]
  outcome: inactive
[10]
  outcome: inactive

## CC(=O)Nc1ccc(C(=O)NC(C)(C)C)cc1
[3]
  outcome: inactive
[4]
  outcome: inactive
[6]
  outcome: inactive

## CC(C)[C@H]1C(=O)N[C@@H](CCCN=C(N)N)C(=O)NCC(=O)N[C@@H](CC(=O)O)C(=O)N[C@H](Cc2ccccc2)C(=O)N1C
[3]
  outcome: inactive
[4]
  outcome: inactive
[6]
  outcome: inactive
[10]
  outcome: inactive

## CC(C)(C(=O)NCC(F)(F)C(F)(F)F)C(=O)N[C@@H]1C(=O)Nc2ccccc2-c2ccccc21
[3]
  outcome: inactive
[4]
  outcome: inactive
[11]
  outcome: inactive
[6]
  outcome: inactive
[10]
  outcome: inactive
[12]
  SSMD: 3.83
  cell count: 7550
  plate-normalised HSF1 focus index: 1.24 (inactive)

## NCC1CCN(c2nccc(-c3ccc4ccccc4c3)n2)CC1
[3]
  AC50: 11.8 µM (active)
[4]
  AC50: 16.6 µM (active)
[6]
  AC50: 10.5 µM (active)

## CCn1c(=O)c(-c2ccc(-c3cncc(C)n3)cc2Cl)cc2cnc(NCCC3CCN(C)CC3)nc21
[3]
  outcome: inactive
[4]
  outcome: inactive
[6]
  outcome: inactive
[10]
  IC50: 1.86 µM (active)

## CCCN1CCN(c2ccc(C(=O)NC3(C(=O)NCC#N)CCCCC3)cc2)CC1
[3]
  outcome: inactive
[4]
  outcome: inactive
[6]
  outcome: inactive
[10]
  outcome: inactive

## C[N+](C)(C)CC(=O)O
[3]
  outcome: inactive
[4]
  outcome: inactive
[5]
  outcome: inactive
[10]
  outcome: inactive
[8]
  outcome: inactive

## CN1CCN(c2ncc(-c3cc(Cl)cc(Cl)c3Cl)c(N)n2)CC1
[3]
  outcome: inactive
[4]
  outcome: inactive
[11]
  outcome: inactive
[6]
  outcome: inactive
[10]
  outcome: inactive

## C[C@@H]1O[C@@H](O[C@@H]2\C=C/C=C\C=C/C=C\C[C@H](C)OC(=O)/C=C\[C@H]3O[C@@H]3C[C@H](O)C[C@]3(O)C[C@@H](O)[C@@H](C(=O)O)[C@H](C2)O3)[C@H](O)[C@H](N)[C@@H]1O
[3]
  outcome: inactive
[4]
  outcome: inactive
[6]
  outcome: inactive
[10]
  outcome: inactive

## C[C@H](NC(=O)C(=O)Nc1ccccc1C(C)(C)C)C(=O)N[C@@H](CC(=O)O)C(=O)COc1c(F)c(F)cc(F)c1F
[3]
  outcome: inactive
[4]
  AC50: 16.6 µM (active)
[6]
  AC50: 2.95 µM (active)
[10]
  outcome: inactive
